According to PubChem BioAssay (NCATS):
Results filed as inconclusive are left out. Activity calls are given as the source filed them. Calls come from the whole dose curve; as a rule, active = well fitted curve in the direction sought with a large enough effect; inconclusive = small, poorly fitted or top-dose-only effect, or another doubt; inactive = no such curve, though single readings can be large; an effect the other way counts as inactive or inconclusive.

Legend:
[1] = Quantitative High-Throughput drug screen in 47 multiple myeloma cell lines against the NCATS MIPE library collection: FR4_PLB cell viability assay (AID 1918924; note: nearly all actives have a fitted effect of over 35% in size)
Procedure, shortened: (§1)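 Viability readout: CellTiter-Glo luminescence following 5 min room-temperature incubation with reagent. Prior exposure: 48 h, 37C, humidified 5% CO2, 500 cells per well.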

[2] = Quantitative High-Throughput drug screen in 47 multiple myeloma cell lines against the NCATS MIPE library collection: Delta47_JCRB cell viability assay (AID 1918925; note: nearly all actives have a fitted effect of over 45% in size)
Procedure, shortened: (§2)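 Steps: seed 500 cells per well; pin-transfer MIPE 4.0 library; incubate 48 h at 37C, 5% CO2, humidified; add CellTiter-Glo, 5 min room temperature; read luminescence.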

[3] = Quantitative High-Throughput drug screen in 47 multiple myeloma cell lines against the NCATS MIPE library collection: EJM_DSMZ cell viability assay (AID 1918926; note: nearly all actives have a fitted effect of over 30% in size)
Procedure, shortened: as §2

[4] = Quantitative High-Throughput drug screen in 47 multiple myeloma cell lines against the NCATS MIPE library collection: ARP1_JJKsccF8 cell viability assay (AID 1918928; note: nearly all actives have a fitted effect of over 40% in size)
Procedure, shortened: (§3)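 Here, 48 h treatment with MIPE 4.0 agents at 37 °C preceded an ATP luminescence read. Plating density was 500 cells per well.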

[5] = Quantitative High-Throughput drug screen in 47 multiple myeloma cell lines against the NCATS MIPE library collection: KMM1_JCRB cell viability assay (AID 1918960); note: nearly all actives have a fitted effect of over 30% in size
Procedure, shortened: as §3

[6] = Quantitative High-Throughput drug screen in 47 multiple myeloma cell lines against the NCATS MIPE library collection: JIM3_ECACC cell viability assay (AID 1918963; note: nearly all actives have a fitted effect of over 35% in size)
Procedure, shortened: as §1

[7] = Quantitative High-Throughput drug screen in 47 multiple myeloma cell lines against the NCATS MIPE library collection: INA6_PLB cell viability assay (AID 1918965; note: nearly all actives have a fitted effect of over 55% in size)
Procedure, shortened: (§4)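 Approved and investigational drugs from MIPE 4.0 were added by pin tool to 500 cells per well. After 48 hours at 37C, ATP-based CellTiter-Glo luminescence indicated remaining viability.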

[8] = Quantitative High-Throughput drug screen in 47 multiple myeloma cell lines against the NCATS MIPE library collection: H1112_PLB cell viability assay (AID 1918967; note: nearly all actives have a fitted effect of over 30% in size)
Procedure, shortened: as §2

[9] = Quantitative High-Throughput drug screen in 47 multiple myeloma cell lines against the NCATS MIPE library collection: Karpas25_ECACC cell viability assay (AID 1918968; note: nearly all actives have a fitted effect of over 35% in size)
Procedure, shortened: as §2

[10] = Quantitative High-Throughput drug screen in 47 multiple myeloma cell lines against the NCATS MIPE library collection: KMS12BM_JCRB cell viability assay (AID 1918971); note: nearly all actives have a fitted effect of over 35% in size
Procedure, shortened: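 We plated 500 myeloma cells per well, pinned in MIPE 4.0 compounds, and incubated for 48 hours at 37C. ATP was then quantified with CellTiter-Glo, with DMSO and media-only wells defining 100% and 0%.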

[11] = Quantitative High-Throughput drug screen in 47 multiple myeloma cell lines against the NCATS MIPE library collection: KMS12PE_JCRB cell viability assay (AID 1918972); note: nearly all actives have a fitted effect of over 30% in size
Procedure, shortened: as §4

[12] = Quantitative High-Throughput drug screen in 47 multiple myeloma cell lines against the NCATS MIPE library collection: AMO1_DSMZ cell viability assay (AID 1918927; note: nearly all actives have a fitted effect of over 30% in size)
Procedure, shortened: as §2

[13] = Quantitative High-Throughput drug screen in 47 multiple myeloma cell lines against the NCATS MIPE library collection: ARD_JJKsccE7 cell viability assay (AID 1918929)
Procedure, shortened: as §2

[14] = Quantitative High-Throughput drug screen in 47 multiple myeloma cell lines against the NCATS MIPE library collection: JJN3_DSMZ cell viability assay (AID 1918966; note: nearly all actives have a fitted effect of over 50% in size)
Procedure, shortened: as §2

[15] = Quantitative High-Throughput drug screen in 47 multiple myeloma cell lines against the NCATS MIPE library collection: Karpas620_DSMZ cell viability assay (AID 1918959); note: nearly all actives have a fitted effect of over 30% in size
Procedure, shortened: as §1

[16] = Quantitative High-Throughput drug screen in 47 multiple myeloma cell lines against the NCATS MIPE library collection: KHM11_PLB cell viability assay (AID 1918962); note: nearly all actives have a fitted effect of over 35% in size
Procedure, shortened: as §1

[17] = Quantitative High-Throughput drug screen in 47 multiple myeloma cell lines against the NCATS MIPE library collection: JIM1_ECACC cell viability assay (AID 1918964)
Procedure, shortened: as §2

[18] = Quantitative High-Throughput drug screen in 47 multiple myeloma cell lines against the NCATS MIPE library collection: KMS27_JCRB cell viability assay (AID 1918970); note: nearly all actives have a fitted effect of over 30% in size
Procedure, shortened: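 ATP-based viability (CellTiter-Glo luminescence) is measured in cells treated 48 h with approved and investigational drugs at 37 °C. Controls are DMSO-only wells for full viability and media-only wells for none.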

[19] = Quantitative High-Throughput drug screen in 47 multiple myeloma cell lines against the NCATS MIPE library collection: Karpas417_ECACC cell viability assay (AID 1918961); details: Karpas417 myeloma viability, CellTiter-Glo ATP luminescence, 48 h; viability (% of DMSO): at 45.8 µM (top of the series)
Procedure, shortened: as §4

Measured: Potency
Potency is the fitted concentration of half-maximal effect.

Cc1[nH]c2ccccc2c1CCNCc1ccc(C=CC(=O)NO)cc1
active: [1] 0.0469 µM | [2] 0.0526 µM | [3] 0.148 µM | [4] 0.0418 µM | [5] 0.0526 µM | [6] 0.235 µM | [7] 0.0132 µM | [8] 0.105 µM | [9] 0.0209 µM | [10] 0.059 µM | [11] 0.0526 µM

Cc1ccc(S(=O)(=O)Nc2cc(Cl)ccc2C(=O)Nc2nc(-c3ccccc3)cs2)cc1
active: [1] 20.9 µM | [2] 4.69 µM | [12] 9.35 µM | [4] 20.9 µM | [13] 7.43 µM | [5] 4.18 µM | [6] 5.26 µM | [7] 8.33 µM | [14] 18.7 µM | [9] 5.26 µM | [10] 16.6 µM | [11] 2.64 µM

O=c1[nH]c(=O)n(C2CCCO2)cc1F (configuration not stated)
active: [10] 19.1 µM
inactive: [1] | [2] | [12] | [4] | [13] | [15] | [5] | [16] | [6] | [17] | [14] | [8] | [9] | [18] | [11]

CC(=O)OCC(=O)[C@@]1(O)[C@H](C)C[C@H]2[C@@H]3C=C(C)C4=Cc5c(cnn5-c5ccccc5)C[C@]4(C)[C@@H]3[C@@H](O)C[C@@]21C
active: [1] 14.8 µM | [2] 5.9 µM | [3] 20.9 µM | [4] 4.69 µM | [15] 8.33 µM | [6] 9.35 µM | [17] 9.35 µM | [7] 5.26 µM | [14] 9.35 µM | [8] 10.5 µM | [10] 16.6 µM | [11] 8.33 µM

CN1CC[C@@H](c2c(O)cc(O)c3c(=O)cc(-c4ccccc4Cl)oc23)[C@@H](O)C1
active: [1] 0.0332 µM | [2] 0.0662 µM | [3] 0.0743 µM | [4] 0.0833 µM | [13] 0.0469 µM | [15] 0.0935 µM | [5] 0.059 µM | [19] 0.0187 µM | [6] 0.0833 µM | [17] 0.0235 µM | [7] 0.0418 µM | [14] 0.0743 µM | [8] 0.132 µM | [9] 0.0833 µM | [18] 0.0935 µM | [10] 0.132 µM | [11] 0.132 µM

CCCCN1CCC(CNC(=O)c2c3n(c4ccccc24)CCCO3)CC1
active: [1] 11.8 µM | [2] 6.62 µM | [3] 1.48 µM | [4] 20.9 µM | [13] 16.6 µM | [6] 18.7 µM | [7] 16.6 µM | [8] 9.35 µM | [10] 10.5 µM

CC(C)(C)OC(=O)Nc1ccc(-c2cc(C(=O)NCCCCCCC(=O)NO)no2)cc1
active: [1] 1.32 µM | [2] 0.833 µM | [3] 3.72 µM | [4] 0.743 µM | [13] 0.935 µM | [15] 2.35 µM | [16] 5.9 µM | [6] 3.72 µM | [7] 0.469 µM | [8] 3.72 µM | [9] 0.935 µM | [10] 1.66 µM | [11] 0.935 µM

CNC(=O)c1c(F)cccc1Nc1nc(Nc2cc3c(cc2OC)CCN3C(=O)CN(C)C)nc2[nH]ccc12
active: [1] 10.5 µM | [2] 0.0526 µM | [3] 0.209 µM | [4] 5.26 µM | [16] 9.35 µM | [6] 0.105 µM | [7] 5.9 µM | [14] 6.62 µM | [8] 1.87 µM | [9] 0.0935 µM | [10] 14.8 µM
inactive: [19] | [18]

COC(=O)[C@]12CCC(C)(C)C[C@@H]1[C@@H]1C(=O)C=C3[C@@]4(C)C=C(C#N)C(=O)C(C)(C)[C@@H]4CC[C@@]3(C)[C@]1(C)CC2
active: [1] 0.372 µM | [2] 0.235 µM | [3] 0.418 µM | [4] 0.469 µM | [13] 0.662 µM | [15] 0.526 µM | [5] 0.662 µM | [19] 0.526 µM | [16] 0.469 µM | [6] 0.166 µM | [17] 0.418 µM | [7] 0.059 µM | [14] 0.526 µM | [8] 0.418 µM | [9] 0.209 µM | [18] 0.526 µM | [10] 0.526 µM | [11] 0.662 µM

CCC1=C[C@@H]2CN(C1)Cc1c([nH]c3ccccc13)[C@@](C(=O)OC)(c1cc3c(cc1OC)N(C)[C@@H]1[C@@](O)(C(=O)OC)[C@H](OC(C)=O)[C@]4(CC)C=CCN5CC[C@]31[C@@H]54)C2
active: [1] 0.0047 µM | [2] 0.0235 µM | [3] 1.05 µM | [4] 0.0053 µM | [13] 0.0074 µM | [5] 0.0083 µM | [6] 0.0148 µM | [17] 0.0019 µM | [14] 7.43 µM | [8] 0.148 µM | [9] 0.0187 µM | [18] 0.0047 µM | [10] 0.0264 µM | [11] 0.0093 µM

C[C@@]12O[C@@H](C[C@]1(O)CO)n1c3ccccc3c3c4c(c5c6ccccc6n2c5c31)CNC4=O
active: [1] 6.62 µM | [2] 0.418 µM | [3] 2.96 µM | [4] 0.662 µM | [5] 0.526 µM | [16] 0.0662 µM | [6] 0.526 µM | [7] 0.0743 µM | [14] 0.418 µM | [8] 1.48 µM | [9] 0.296 µM | [10] 1.48 µM
